Data on 17 molecules can be found in paper PMC12136788.

First the molecules themselves.
B1: chr8:73046310:73046411:+|3pUTR|ENSG00000147601|msi1|total|mutant (ssRNA)
RNA: GGGAGUUCUACAGUCCGACGAUCUUGUAUUCUUUAAGAACCUUAUUUUGAUAAAAUGUAAAUUUGUUGAACCCUGCCACAUUCCGUAUCCCCACCCCCAAAUCCUGUUCCAAUGAAAAAAUUAAAACCUGAUACGAAAAAAAACAACAGAGGAUUGAGCAUCA
B2: chr4:70820284:70820384:-|3pUTR|ENSG00000132463|msi1_unk|FALSE|overlapping (ssRNA)
RNA: GGGAGUUCUACAGUCCGACGAUCUGAACUGGUAUGGUUUGGCAGAAUAGUUUUAAAUUUUGCUGUAUUUGAUUACUUAGAGAUAGGAAUUUUUAAAAAUCAAAACAAAAAAUACCACAGCUUAGUGUAAAUGACAAUUUGGCGCAACAGAGGAUUGAGCAUCA
B3: chr8:25429562:25429664:-|3pUTR|ENSG00000104756|unk|total|mutant (ssRNA)
RNA: GGGAGUUCUACAGUCCGACGAUCAGAAAAGCACUCAUUUAACCGAUGCCGGGAAACCCGAUAUUGCUGCCUUUUGAAUGGGGCCGGGGGGUUUACCUGGUUUUAUGACCAGGCACCGUAUCUAUUAUAUUUGCUUUUAAACCGCAACAGAGGAUUGAGCAUCA
B4: ENSG00000152661:stop:overlap|stop_codon|ENSG00000152661|stop_codon|NA|stop_codon (ssRNA)
RNA: GGGAGUUCUACAGUCCGACGAUCCUUCAAGCAGAGCCAGCAGUCGUGCCAGCAGCAGACCUCGGCCUGAUGACCUGGAGAUCUAGAUACAGGCUUGAAAGCAUCAAGAUUCCACUCAAUUGUGGAGAAGAAAAAAGGUGCUGUCAACAGAGGAUUGAGCAUCA
B5: chr5:116443554:116446612:-|three_prime_utr|ENSG00000092421|control|control|control (ssRNA)
RNA: GGGAGUUCUACAGUCCGACGAUCCCGCCAGUGUUACAGCUUUCUGUUGCAGCAGAUAAAUGCCAUGUUGGGCAACUAUGUCAUAGAUUUCUGCUCCUCCUCUCUUUUAAUGAAAUAACGUGACCGUUAACGCAAGUAACUCUUCAACAGAGGAUUGAGCAUCA
B6: chr20:59325757:59325866:+|3pUTR|ENSG00000124205|unk|FALSE|unique (ssRNA)
RNA: GGGAGUUCUACAGUCCGACGAUCUUAUGUGGAUCUGUUCAAAGUAGUCACUGUAUAUACGUAUAGAGAGGUAGAUAGGUAGGUAGAUUUUAAAUUGCAUUCUGAAUACAAACUCAUACUCCUUAGAGCUUGAAUUACAUUUUUCAACAGAGGAUUGAGCAUCA
B7: chr9:74692981:74693082:+|3pUTR|ENSG00000198963|unk|FALSE|unique (ssRNA)
RNA: GGGAGUUCUACAGUCCGACGAUCUUUUAUAUUACUUUAGAAUGUAAUAGGUUUUUGUCCUUAUUUUAUGUCCUGUAAAUUAUUAGUUCAAUACUGUUAGCAUUCCCGGAUAAUGCACACAUGAUUUCUGAAUGUUUUCUGUAACAACAGAGGAUUGAGCAUCA
B8: chr18:9400975:9401076:+|3pUTR|ENSG00000128791|msi1|total|mutant (ssRNA)
RNA: GGGAGUUCUACAGUCCGACGAUCUAUAAAAACCGAUAAUGCUCUUGGACACAUUUUGUAUUAUUCAUGAUCUGAACCGCCGUCCGUUAAAAGAUCAUUUGUAAUAUUAUGAUCAACUGUUAUAAAUUAAGGUCUUAAUACCUUCAACAGAGGAUUGAGCAUCA
B9: chr18:9400975:9401076:+|3pUTR|ENSG00000128791|msi1|FALSE|unique (ssRNA)
RNA: B8 RNA with C32U, C33A, C76U, C77A, C79U, C80A, C83U, C84A
B10: chr8:140515610:140515764:+|3pUTR|ENSG00000104472|unk|total|mutant (ssRNA)
RNA: GGGAGUUCUACAGUCCGACGAUCUUUUGGAAUCAGUUCUUAUAAACAGCUCGAUUCAGUUUCCGCUAAAUUUACCGUUCCGGCCGUAUGUUACAUUUGAAUUUUUGUCUUAAGAAAAGUUGACUGUUCAGAUAUUUUUCUACUCAACAGAGGAUUGAGCAUCA
B11: chr5:159157431:159157536:-|3pUTR|ENSG00000145860|unk|total|mutant (ssRNA)
RNA: GGGAGUUCUACAGUCCGACGAUCCAAAAAGUGUUUUUCAGACCUCGGUAUUCCUAAUGUGGGAUGUGACUUUAUUUUAUUUUCCGCCGCAAAUUUGGAUGCCGACUGACAGACACCGCUGAAUGUCUUAAUAAAUUUAAAUUUCAACAGAGGAUUGAGCAUCA
B12: chr8:140515610:140515764:+|3pUTR|ENSG00000104472|unk|FALSE|unique (ssRNA)
RNA: B10 RNA with C62U, C63A, C74U, C75A, C79U, C80A, C83U, C84A
B13: ENSG00000124766:be:win_3651|3pUTR|ENSG00000124766|bound_else_gene|NA|bound_elsewhere_windowed (ssRNA)
RNA: GGGAGUUCUACAGUCCGACGAUCUCGCUAAAUAUAAUUGUUUUAGUCUUAUGGCAUGAUGAUAGCAUAUGUGUUCAGGUUUAUAGCUGUUGUGUUUAAAAAUUGAAAAAAGUGGAAAACAUCUUUGUACAUUUAAGUCUGUAUCAACAGAGGAUUGAGCAUCA
B14: chr5:159157431:159157536:-|3pUTR|ENSG00000145860|unk|FALSE|bound_elsewhere (ssRNA)
RNA: B11 RNA with C83U, C84A, C86U, C87A, C101U, C102A, C115U, C116A
B15: chr12:50748518:50748596:+|3pUTR|ENSG00000066084|msi1_unk|FALSE|overlapping (ssRNA)
RNA: GGGAGUUCUACAGUCCGACGAUCUCAAAUUCAAACUACAGUACUGUGUAAUUAUGUAUAAAGUUUUUUUAUUUAUUUGAAGUUAGACUAGAUAUACGUUUUUAAAUUUAACAUCUGGCUGGACAGUGUUCUAUUAACUCAUUGCAACAGAGGAUUGAGCAUCA
B16: chr20:59325757:59325866:+|3pUTR|ENSG00000124205|unk|total|mutant (ssRNA)
RNA: GGGAGUUCUACAGUCCGACGAUCUUAUGUGGAUCUGUUCAAAGCCGUCACUGUAUAUACGUACCGAGAGGCCGACCGGCCGGCCGAUUUUAAAUUGCAUUCUGAAUACAAACUCAUACUCCUCCGAGCUUGAAUUACAUUUUUCAACAGAGGAUUGAGCAUCA
B17: chr4:42087128:42087229:+|3pUTR|ENSG00000014824|msi1|FALSE|unique (ssRNA)
RNA: GGGAGUUCUACAGUCCGACGAUCAUUUUGUAUAAUAUAGUUCAUACUGUGUCUGUGAGUUUCUUCAGUUACAAAUGGGCAUUUAGUAUAGUUAUAUUGACUAUAACAUGUAAGUAAAUAGCUUUCUACUGACCCUAAGUUAUCCAACAGAGGAUUGAGCAUCA

Positions count from the first letter of the chain named. In all, about 5,800 sequences were measured (“enrichment r”: median about 0.54, highest 2% from about 16 on). The sample as a whole holds a higher share of the highest values than the screen did.

Sequence of MSI1 full-length (Q61474 whole entry): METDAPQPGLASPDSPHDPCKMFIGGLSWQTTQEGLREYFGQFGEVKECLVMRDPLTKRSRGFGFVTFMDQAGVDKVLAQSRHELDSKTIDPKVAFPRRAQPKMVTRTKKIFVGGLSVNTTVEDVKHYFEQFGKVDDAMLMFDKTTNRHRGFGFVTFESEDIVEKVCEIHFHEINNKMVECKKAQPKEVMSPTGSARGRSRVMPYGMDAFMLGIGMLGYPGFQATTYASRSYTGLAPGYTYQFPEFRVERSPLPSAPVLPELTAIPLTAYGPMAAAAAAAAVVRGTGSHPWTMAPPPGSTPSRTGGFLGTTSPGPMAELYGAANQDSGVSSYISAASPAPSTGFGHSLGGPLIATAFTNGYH

This experiment addresses MSI1 full-length (mouse, UniProt Q61474 1-362). The experiment can be described thus: nsRBNS (natural sequence RNA bind-n-seq); RBNS binding buffer (assumed for nsRBNS): 25 mM Tris pH 7.5, 150 mM KCl, 3 mM MgCl2, 0.01% Triton X-100, 500 ug/ml BSA, 20 U/ml SUPERase-In, 4 C; UNK is unkempt and MSI1 is Musashi-1; names of the RNAs are library labels; protein concentration not given here; high values mean tight binding.
As to B1, the binding signal was found to be 2.83 enrichment R.
With B2, the binding signal is 4.91 enrichment R.
With B3 the figure was 0.472 enrichment R.
On to B4, for which the binding signal turned out to be 0.49 enrichment R.
For the molecule B5, the binding signal is 0.417 enrichment R.
With B6 the figure was 20.2 enrichment R; with B7, 2.02 enrichment R; with B8, 0.599 enrichment R.
As to B9, the binding signal amounted to 24 enrichment R.
On to B10, for which the binding signal worked out at 0.336 enrichment R.
As for B11, the binding signal stood at 0.361 enrichment R.
For B12, the binding signal was 69.1 enrichment R.
On to B13, for which the binding signal worked out at 2.43 enrichment R.
Molecule B14 displayed a binding signal of 23.3 enrichment R.
In turn, B15 displayed a binding signal of 5.2 enrichment R.
The molecule B16 displayed a binding signal of 0.342 enrichment R.
B17: the binding signal amounted to 2.94 enrichment R.
